Results published in the supplement of paper PMC13380429.

Test system: Vero E6 infected with SARS-CoV-2
Test: inhibition of SARS-CoV-2 cytopathic effect; higher = more antiviral protection, active = above 15
Conditions: 48 h

Measured: inhibition of SARS-CoV-2 cytopathic effect

Cc1ccc(CCCO)c(NCc2ccc3nc(NCCCN4CCOCC4)n(Cc4nc(C)ccc4O)c3c2)c1
inactive: 1 nM 0.48% | 8.33 nM -0.28% | 100 nM -0.6% | 833.33 nM -1.09% | 10000 nM -1.76%

COC(=O)c1ccc2c(c1)nc(NC(=O)c1ccccc1)n2CCCc1ccccc1
inactive: 1 nM -0.52% | 8.33 nM -1.27% | 100 nM -1.28% | 833.33 nM -5.07% | 10000 nM -1.86%

CC1(CN2CCC(n3c(=O)[nH]c4ccccc43)CC2)OCc2ccccc2-n2cccc21 (stereo not given) [zaldaride]
inactive: 1 nM 4.94% | 8.33 nM -0.44% | 100 nM 4.25% | 833.33 nM -2.81% | 10000 nM -4.06%

O=C(OC(C(F)(F)F)C(F)(F)F)N1CCC(C(O)(c2ccc3c(c2)OCO3)c2ccc3c(c2)OCO3)CC1
inactive: 1 nM -1.87% | 8.33 nM 0.04% | 100 nM -0.31% | 833.33 nM -1.03% | 10000 nM 0.49%
